# From PubChem BioAssay (NCATS)
# Records with an inconclusive call do not appear. Entries that show only a call come without a potency. Activity calls are given as the source filed them. Unless noted, calls come from the whole dose curve; as a rule, active = well fitted curve in the direction sought with a large enough effect; inconclusive = small, poorly fitted or top-dose-only effect, or another doubt; inactive = no such curve, though single readings can be large; an effect the other way counts as inactive or inconclusive.
# Key:
# [1] = molecular target: ATP-dependent 6-phosphofructokinase (Trypanosoma brucei brucei) (UniProt O15648); assay: qHTS Assay to Find Inhibitors of T. brucei phosphofructokinase: hit validation (AID 492961); note: potency is the fitted concentration of half-maximal effect
# ATP-dependent 6-phosphofructokinase (Trypanosoma brucei brucei), sequence (O15648 whole entry, looked up): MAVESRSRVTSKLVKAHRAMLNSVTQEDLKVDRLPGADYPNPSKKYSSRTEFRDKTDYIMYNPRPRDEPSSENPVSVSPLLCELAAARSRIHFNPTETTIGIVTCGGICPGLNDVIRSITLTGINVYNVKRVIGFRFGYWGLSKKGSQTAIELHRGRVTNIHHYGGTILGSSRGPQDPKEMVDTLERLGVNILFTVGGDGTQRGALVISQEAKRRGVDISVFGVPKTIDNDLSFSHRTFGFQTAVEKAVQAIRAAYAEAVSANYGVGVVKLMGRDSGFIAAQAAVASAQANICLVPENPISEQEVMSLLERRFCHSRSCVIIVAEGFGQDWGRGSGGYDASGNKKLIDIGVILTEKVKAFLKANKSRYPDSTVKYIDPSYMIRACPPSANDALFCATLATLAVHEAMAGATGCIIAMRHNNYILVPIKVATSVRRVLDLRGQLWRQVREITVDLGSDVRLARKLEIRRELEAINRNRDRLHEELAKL
# How it was run: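 Compounds titrated; %activity normalized to 0x and 1x enzyme controls, curve-fitted. Readout: ADP-Glo luminescence after 45 min room-temperature reaction of 1.25 nM PFK, 0.1 mM ATP, 0.5 mM F6P, pH 8.0.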
# [2] = molecular target: Galactokinase (Homo sapiens) (UniProt P51570); assay: qHTS Validation Assay for Inhibitors of Human Galactokinase (GALK) (AID 493189)
# Galactokinase (Homo sapiens), sequence (P51570 whole entry, looked up): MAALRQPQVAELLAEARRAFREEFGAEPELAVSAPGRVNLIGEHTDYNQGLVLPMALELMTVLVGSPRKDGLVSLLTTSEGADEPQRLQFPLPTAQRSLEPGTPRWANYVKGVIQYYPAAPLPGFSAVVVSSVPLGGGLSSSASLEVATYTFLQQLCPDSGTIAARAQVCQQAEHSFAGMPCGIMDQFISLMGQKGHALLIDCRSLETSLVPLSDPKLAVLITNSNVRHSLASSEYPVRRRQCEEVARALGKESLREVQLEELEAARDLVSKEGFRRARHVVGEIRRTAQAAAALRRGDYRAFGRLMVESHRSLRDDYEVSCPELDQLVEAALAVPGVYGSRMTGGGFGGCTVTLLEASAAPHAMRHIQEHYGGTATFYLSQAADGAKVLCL
# How it was run: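 Compounds were pin-transferred into ATP buffer, then GALK-galactose mix was added (final 5 nM enzyme, 100 uM galactose, 35 uM ATP). After 1 h at room temperature, remaining ATP was measured luminescently.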
# [3] = Validation screen for small molecules that induce DNA re-replication in SW480 colon adenocarcinoma cells (AID 504364)
# How it was run: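 Hoechst-stained SW480 nuclei, imaged at 405 nm excitation after 48 hr compound exposure, were counted for elevated DNA content as the re-replication signal.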
# [4] = Validation screen for small molecules that induce genotoxicity in human embryonic kidney (HEK293T) cells expressing luciferase-tagged ELG1 (AID 493106); note: potency is the fitted concentration of half-maximal effect
# How it was run: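 In this validation screen, increased ELG1-luciferase signal flags compounds causing genetic stress. HEK293T reporter cells are treated 16 hr (37 °C, 5% CO2), developed with ONE-Glo for 30 min at room temperature, and imaged on a CCD-based reader.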
# [5] = molecular target: ATPase family AAA domain-containing protein 5 (Homo sapiens) (UniProt Q96QE3); assay: Validation screen for small molecules that inhibit ELG1-dependent DNA repair in human embryonic kidney (HEK293T) cells expressing luciferase-tagged ELG1 (AID 493107);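 note: cells co-treated with the DNA-damaging agent 5-fluorouridine alongside compound; series mostly up to about 46 µM; inhibitors lower the ELG1-luciferase luminescence signal; nearly all actives have a fitted effect of over 70% in size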
# ATPase family AAA domain-containing protein 5 (Homo sapiens), sequence (Q96QE3 whole entry, looked up, the tested form may be a part): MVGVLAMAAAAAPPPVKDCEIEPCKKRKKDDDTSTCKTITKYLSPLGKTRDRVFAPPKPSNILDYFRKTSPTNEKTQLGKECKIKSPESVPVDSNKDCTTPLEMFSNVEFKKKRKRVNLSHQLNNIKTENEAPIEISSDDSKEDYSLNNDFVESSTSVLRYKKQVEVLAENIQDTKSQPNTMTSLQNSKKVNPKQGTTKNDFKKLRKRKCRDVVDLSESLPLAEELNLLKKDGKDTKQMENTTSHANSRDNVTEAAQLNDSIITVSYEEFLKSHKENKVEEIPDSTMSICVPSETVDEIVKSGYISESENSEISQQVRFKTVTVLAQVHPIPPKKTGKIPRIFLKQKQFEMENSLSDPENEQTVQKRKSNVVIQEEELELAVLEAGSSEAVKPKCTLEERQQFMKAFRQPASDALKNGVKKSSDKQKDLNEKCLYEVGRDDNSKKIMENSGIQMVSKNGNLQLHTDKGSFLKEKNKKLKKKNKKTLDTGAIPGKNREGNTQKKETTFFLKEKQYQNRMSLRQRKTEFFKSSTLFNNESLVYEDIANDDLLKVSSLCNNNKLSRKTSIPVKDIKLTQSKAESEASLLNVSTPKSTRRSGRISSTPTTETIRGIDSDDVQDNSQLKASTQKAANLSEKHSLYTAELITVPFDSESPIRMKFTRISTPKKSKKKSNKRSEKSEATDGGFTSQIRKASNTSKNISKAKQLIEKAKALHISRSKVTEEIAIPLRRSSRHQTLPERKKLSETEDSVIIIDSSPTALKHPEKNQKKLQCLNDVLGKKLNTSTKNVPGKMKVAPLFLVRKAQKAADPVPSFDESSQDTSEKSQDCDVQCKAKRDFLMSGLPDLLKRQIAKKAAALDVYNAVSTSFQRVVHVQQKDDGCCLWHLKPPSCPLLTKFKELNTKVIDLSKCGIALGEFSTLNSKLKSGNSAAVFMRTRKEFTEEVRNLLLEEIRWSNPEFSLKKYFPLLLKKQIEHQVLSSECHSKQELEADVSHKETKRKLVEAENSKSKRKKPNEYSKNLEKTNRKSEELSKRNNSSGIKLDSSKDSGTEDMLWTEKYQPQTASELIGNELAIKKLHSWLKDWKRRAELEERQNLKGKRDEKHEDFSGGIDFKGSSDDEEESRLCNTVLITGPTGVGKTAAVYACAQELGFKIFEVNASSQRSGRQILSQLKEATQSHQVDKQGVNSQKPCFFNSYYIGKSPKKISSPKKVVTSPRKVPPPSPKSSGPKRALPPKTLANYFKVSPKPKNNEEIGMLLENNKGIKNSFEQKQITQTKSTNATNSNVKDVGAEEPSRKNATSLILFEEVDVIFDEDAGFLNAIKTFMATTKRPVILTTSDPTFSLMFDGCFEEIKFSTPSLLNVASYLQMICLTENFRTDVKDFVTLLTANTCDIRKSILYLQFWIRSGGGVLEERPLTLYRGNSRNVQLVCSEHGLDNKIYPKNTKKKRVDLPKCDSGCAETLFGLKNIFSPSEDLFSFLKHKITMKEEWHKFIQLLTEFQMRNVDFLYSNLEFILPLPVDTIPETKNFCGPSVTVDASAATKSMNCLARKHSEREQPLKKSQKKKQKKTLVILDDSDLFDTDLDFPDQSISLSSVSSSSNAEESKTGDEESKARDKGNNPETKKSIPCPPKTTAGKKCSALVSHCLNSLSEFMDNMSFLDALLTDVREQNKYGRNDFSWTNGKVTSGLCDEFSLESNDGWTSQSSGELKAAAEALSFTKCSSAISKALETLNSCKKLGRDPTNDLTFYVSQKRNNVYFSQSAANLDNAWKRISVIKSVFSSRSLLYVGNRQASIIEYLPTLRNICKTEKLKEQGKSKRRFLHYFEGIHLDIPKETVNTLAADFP
# How it was run: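 Compounds reducing 5-fluorouridine-driven ELG1-luciferase signal in HEK293T cells were scored; exposure lasted 16 hr at 37 °C with luminescence detected via ONE-Glo.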
# [6] = Nrf2 qHTS screen for inhibitors: Validation (AID 493153; active = well fitted inhibition curve with a large enough effect in the main read-out, with a control signal flat, not every such curve was filed as active); settings: Potency: luciferase luminescence; viability change: measured here: cytotoxicity max response
# How it was run: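 In this counterscreened reporter format, each well gives two signals: CellTiter-Fluor fluorescence for cytotoxicity and ARE-luciferase luminescence for Nrf2 function. A549 ARE_Fluc cells in 5% FBS OPTI-MEM were exposed to compound titrations for 18-24 h.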
# [7] = qHTS for Inhibitors of Cell Surface uPA Generation: Validation Assay (AID 493164);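 note: RAW 264.7 macrophage cells exposed to compound for 18 h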
# How it was run: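 Compounds are titrated over seven points (2.45 nM–38.3 uM final) onto pre-plated RAW 264.7 cells and incubated for 18 h. Retained intracellular ATP, measured with ATP-Lite, indicates blocked lethal factor entry.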
# [8] = molecular target: Peptidyl-prolyl cis-trans isomerase NIMA-interacting 1 (Homo sapiens) (UniProt Q13526); assay: qHTS Validation Assay to Find Inhibitors of Pin1 (AID 504536; active = well fitted inhibition curve with a large enough effect in the polarisation, with a control signal flat, not every such curve was filed as active; the % refers to the polarisation)
# Peptidyl-prolyl cis-trans isomerase NIMA-interacting 1 (Homo sapiens), sequence (Q13526 whole entry, looked up): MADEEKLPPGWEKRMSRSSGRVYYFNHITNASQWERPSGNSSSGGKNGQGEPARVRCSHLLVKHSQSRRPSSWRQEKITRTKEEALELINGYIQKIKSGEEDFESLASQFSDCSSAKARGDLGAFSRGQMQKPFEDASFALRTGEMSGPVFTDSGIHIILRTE
# How it was run: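 Fluorescence polarization competition: compounds (titration) displace HiFluor-488-labeled Pin1-1b peptide from Pin1 (0.3 uM final) in pH 7.5 HEPES buffer with DTT, 10 min at room temperature; %Activity normalized to no-enzyme wells, curves fitted.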
structure (smiles),measurement,setting,value
C[C@H]1O[C@@H](n2cc(F)c(=O)[nH]c2=O)[C@H](O)[C@@H]1O,Potency,[1],inactive
same,outcome,[2],inactive
same,outcome,[3],inactive
CC[C@@]1(c2ccccc2)NC(=O)N(C)C1=O,Potency,[1],inactive
O=S(=O)(O)c1cc(I)c(O)c2ncccc12,Potency,[1],31.6 µM (active)
O=C(O)c1ccccn1,Potency,[1],inactive
NC(=O)NC(=O)Cc1ccccc1,Potency,[1],inactive
O=C(Oc1ccccc1C(=O)O)c1ccccc1O,Potency,[1],inactive
Cc1cc(C(C#N)c2ccc(Cl)cc2)c(Cl)cc1NC(=O)c1cc(I)cc(I)c1O (stereo not given),Potency,[1],inactive
Nc1ccc(S(=O)(=O)Nc2ccccc2)cc1,Potency,[1],inactive
CCN(CC)CCOC(=O)C1(C2CCCCC2)CCCCC1,Potency,[4],inactive
same,outcome,[5],inactive
same,Potency,[6],inactive
same,viability change,[6],-2.64%
same,outcome,[7],inactive
same,outcome,[2],inactive
same,outcome,[3],inactive
same,outcome,[8],inactive
CNCCC(Oc1ccc(C(F)(F)F)cc1)c1ccccc1 (stereo not given),Potency,[4],inactive
same,outcome,[5],inactive
same,Potency,[6],inactive
same,viability change,[6],3.02%
same,outcome,[7],inactive
same,outcome,[2],inactive
same,outcome,[3],inactive
same,outcome,[8],inactive
CCN(CC)CCCC(C)Nc1c2ccc(Cl)cc2nc2ccc(OC)cc12 (stereo not given),Potency,[4],2.59 µM (active)
same,outcome,[7],inactive
same,outcome,[2],inactive
same,outcome,[3],inactive
